Compound activity as filed in PubChem.
A selection: hits, their analogues and other compounds. The true share with any hit is near 6.3%.
Mdm2 MdmX PPI: inhibitors of human Mdm2-MdmX association, primary screen, cell-based, luminescence, split luciferase, SaOS-2, uHTS; AID 485346, 2010; 330,000 tested, 3% active; inhibition, % at 8 µM; Protein Mdm4 (Homo sapiens) + E3 ubiquitin-protein ligase Mdm2 (Homo sapiens), …; SaOS-2 split-luciferase Mdm2/MdmX complementation;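 active means inhibition of at least 50% at 8 µM in the primary screen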
Target sequence (O15151 whole entry, looked up): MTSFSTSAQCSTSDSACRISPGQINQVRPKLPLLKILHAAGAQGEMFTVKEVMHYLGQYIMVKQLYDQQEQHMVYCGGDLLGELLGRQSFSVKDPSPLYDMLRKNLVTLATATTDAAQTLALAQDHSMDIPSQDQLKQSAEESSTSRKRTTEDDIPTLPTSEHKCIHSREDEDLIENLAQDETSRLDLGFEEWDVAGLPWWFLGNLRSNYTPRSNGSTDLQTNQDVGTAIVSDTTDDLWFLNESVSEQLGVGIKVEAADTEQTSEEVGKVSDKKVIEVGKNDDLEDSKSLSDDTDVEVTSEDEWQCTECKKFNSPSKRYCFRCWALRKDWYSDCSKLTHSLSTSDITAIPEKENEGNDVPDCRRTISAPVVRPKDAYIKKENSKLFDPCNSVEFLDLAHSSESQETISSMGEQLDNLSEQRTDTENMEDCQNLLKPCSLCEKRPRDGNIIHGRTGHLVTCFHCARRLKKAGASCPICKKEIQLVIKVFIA
Target sequence (Q00987 whole entry, looked up): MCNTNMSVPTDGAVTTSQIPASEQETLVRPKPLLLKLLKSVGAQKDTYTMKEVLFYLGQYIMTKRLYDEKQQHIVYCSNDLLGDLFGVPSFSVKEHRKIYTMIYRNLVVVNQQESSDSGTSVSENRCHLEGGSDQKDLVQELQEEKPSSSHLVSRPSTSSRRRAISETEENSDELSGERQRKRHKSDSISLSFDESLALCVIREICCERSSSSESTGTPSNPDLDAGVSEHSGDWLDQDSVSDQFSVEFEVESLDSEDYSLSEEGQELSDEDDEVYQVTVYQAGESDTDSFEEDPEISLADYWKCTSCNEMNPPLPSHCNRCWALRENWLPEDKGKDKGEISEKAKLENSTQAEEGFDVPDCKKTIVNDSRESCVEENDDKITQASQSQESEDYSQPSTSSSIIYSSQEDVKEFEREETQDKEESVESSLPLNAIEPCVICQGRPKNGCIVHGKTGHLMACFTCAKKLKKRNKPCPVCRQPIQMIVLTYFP
TIM10 inh: growth inhibitors of isogenic TIM10 control yeast, primary screen, counter-screen for tim10-1 yeast inhibitor project, luminescence, uHTS. inhibition, % at 10 µM. AID 463195, 2010. 330,000 tested, 1.4% active. S. cerevisiae TIM10 strain growth, BacTiter-Glo luminescence, 24 h;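 active means inhibition of 40% or more at the single tested concentration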;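 further: wild-type TIM10 isogenic control strain grown at permissive 25 °C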
tim23-1 inh: growth inhibitors of tim23-1 mutant yeast, primary screen, luminescence, uHTS; 330,000 tested, 1.3% active; inhibition, % at 20 µM; S. cerevisiae tim23-1 growth, BacTiter-Glo luminescence, 24 h; AID 463212, 2010;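 active means growth inhibition of the mutant yeast at or above 50%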;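 further: temperature-sensitive mutant grown at 25 °C; plate controls were DMSO-treated mutant yeast for no effect and medium wells lacking yeast for full effect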
tim10-1 inh: growth inhibitors of tim10-1 mutant yeast, primary screen, luminescence, uHTS. S. cerevisiae tim10-1 ts strain growth, BacTiter-Glo, 24 h. inhibition, % at 20 µM. 330,000 tested, 2.2% active;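 active means inhibition of at least 40%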;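 further: mutant grown at 25 °C; 0% = DMSO wells with yeast and 100% = wells holding no yeast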
MPTP block: mitochondrial permeability transition pore inhibitors, primary screen, biochemical, isolated mouse mitochondria, absorbance. Ca2+ swelling absorbance, 30 min. inhibition, % at 10 µM. 360,000 tested, 1.4% active;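 active means inhibition of 50% or more, scaled per plate between neutral and stimulator controls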;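 further: 0% = DMSO wells given calcium and 100% = 1 mM EGTA wells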
tim23-1 conf: tim23-1 mutant yeast growth inhibitors, confirmation, luminescence, single concentration; 4,400 tested, 83% active; shares compounds with tim23-1 inh; inhibition, % at 20 µM; S. cerevisiae tim23-1 growth, BacTiter-Glo luminescence, 24 h;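 active means inhibition above about 39% in either of two replicate wells at 20 µM, limit read from the data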;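 further: temperature-sensitive tim23-1 mutant grown at 25 °C; 0% = DMSO wells with yeast and 100% = medium wells without yeast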
An asterisk follows results filed as active; · = no result given.

SMILES	Mdm2 MdmX PPI	TIM10 inh	tim23-1 inh	tim10-1 inh	MPTP block	tim23-1 conf
Cc1ccc(C)c(-c2csc(N/N=C/c3ccco3)n2)c1	17.6	18.1	55.8*	29.8	-1.4	38.8*
CCCCn1c(C23CC4CC(CC(C4)C2)C3)n[nH]c1=S	4.7	35.7	52.9*	33.3	-0.5	49.8*
COc1cc2c(C#N)c(N3CCN(C)CC3)nc(N)c2c(N)n1	-13.0	-16.1	-3.9	24.9	1.0	·
O=C(Nc1nc2c(F)c(F)c(F)cc2s1)c1ccco1	-83.1	22.0	16.2	10.0	1.6	·
Cn1c2ccccc2c(=O)c2c(=O)n(-c3ccccc3)c(C3CCCCC3)nc21	-13.7	12.6	8.1	20.2	2.3	·
S=C(Nc1cccc(Cl)c1)NC1CC2CCCC(C1)N2C1CCCC1 (centres undefined)	-3.5	8.1	16.7	-1.0	24.1	·
Cc1ccc(O)c(Nc2c3ccccc3nc3ccccc23)c1	39.2	17.1	11.4	34.5	0.4	·
O=[N+]([O-])c1c(NCCCO)cc(Sc2ccc(Cl)cc2)c2nonc12	·	·	·	·	22.7	·
O=C(c1ccc([N+](=O)[O-])o1)N1CCOCC1	0.2	8.1	24.5	-2.7	-0.5	·
CC1=C(C(=O)N2CCOCC2)CC(CC(=O)NCCCCc2ccccc2)C(=O)N1Cc1ccc(C(C)(C)C)cc1 (centres undefined)	·	·	·	·	-0.3	·
Cc1cccc(-n2c(SCC(N)=O)nc3c(c2=O)C2(CCCC2)Cc2ccccc2-3)c1	-24.4	37.6	54.2*	24.6	-1.8	46.7*
CC(NC(=S)NC(=O)c1ccccc1)c1ccccc1 (centres undefined)	35.6	0.6	50.3*	27.8	2.0	41.5*
O=C(/C(=C/O)N=Nc1ccccc1)c1ccncc1	19.6	-10.2	56.2*	23.0	-0.7	27.5
Oc1ccc(-c2csc(-c3ccccc3)n2)cc1O	10.9	-39.1	57.5*	6.8	8.7	-9.7
CCc1ccc(CCC(=O)N2CCN(S(=O)(=O)c3ccc(Br)cc3)CC2)cc1	·	·	·	·	-0.2	·
C[C@]1(CC/C(=C/CO)CO)[C@H](C=O)CC[C@@]23COC(=O)C2=CCC[C@@H]31	·	·	·	·	2.4	·
C#CCOCCOCCOCCNc1nc(N2CCN(C(=O)CCCCCCCCCCNC(=O)[C@H](CO)n3cc(CCCCCN)nn3)CC2)nc(N2CCN(C(=O)CCCCCCCCCCNC(=O)[C@H](CCCN=C(N)N)n3cc(C[C@@H](C)CC)nn3)CC2)n1	9.9	20.4	52.3*	33.5	·	49.1*
Clc1ccc(N(CC2CO2)CC2CO2)cc1 (centres undefined)	·	·	·	·	-2.4	·
O=C(NCc1cccc(C(F)(F)F)c1)c1csc(COCCO)n1	·	·	·	·	0.2	·
CN(Cc1ccccc1)C(=O)CN1CCN(S(=O)(=O)c2ccccc2F)CC1	·	·	·	·	-2.0	·
c1ccc(-c2csc(Nc3ccccn3)n2)cc1	-212.5	1.1	50.4*	9.6	2.1	29.3
Oc1ccc(-c2nccc(-c3cccs3)n2)cc1	-127.0	20.4	56.7*	8.0	5.1	57.5*
COc1ccc2c(c1)C(c1ccc([N+](=O)[O-])cc1)=NNC(c1ccco1)=N2	13.6	33.0	52.6*	38.8	0.6	37.0*
Cc1ccc(-c2csc(C(O)c3ccccc3)n2)cc1C (centres undefined)	·	·	·	·	-1.5	·
N#C/C(C(N)=O)=c1/ccc2c(c1)N1C3=C(CCCC3)CC3CCCCC31N=2 (centres undefined)	41.0	19.2	62.9*	25.9	·	52.0*
SMILES	Mdm2 MdmX PPI	TIM10 inh	tim23-1 inh	tim10-1 inh	MPTP block	tim23-1 conf
O=C(COC(=O)c1ccc(O)cc1)c1ccc2c(c1)OCCO2	-23.8	-16.6	59.8*	-17.0	-0.4	22.1
Cc1cc(N)n2nc(-c3ccccc3)c(-c3ccccc3)c2n1	-11.0	9.8	59.4*	15.6	0.5	46.5*
Cc1ccc(C(=O)CCC(=O)Nc2ncccc2O)cc1	-12.6	5.4	54.6*	8.7	-0.9	4.4
OC[C@@H]1CC[C@@H](Cc2ccc(-c3ccccc3)cc2)O1	-43.4	19.7	52.6*	29.7	-0.9	32.5
COc1ccc(Cl)cc1NC(=O)Cn1nnc(C(=O)NCCc2ccc(OC)c(OC)c2)c1N	21.5	8.2	12.2	13.1	-0.4	·
S=C(Nc1ccc(Nc2ccccc2)cc1)Nc1ccccn1	16.4	30.8	51.6*	25.6	13.2	27.1
CCc1nc2ccc(C(=O)NCCc3ccccn3)cn2c1N(CC)CCOC	·	·	·	·	0.4	·
Cc1ccc2[nH]c3c(c2c1)CN(C(=O)CN1CCN(c2cccc(C)c2C)CC1)CC3	9.8	28.5	60.1*	10.9	1.5	39.0
CCOc1ccc(NC(=O)c2ccccc2CO)cc1	-5.1	1.5	58.0*	16.7	-0.9	12.0
Cc1oc2ccc(O)cc2c1C(=O)c1ccc(Cl)cc1	-7.1	4.8	23.0	31.2	2.1	·
O=C(O)c1ccc(N=Cc2c(O)ccc3oc4c(c23)CCCC4)cc1	40.9	24.9	65.7*	13.7	0.4	71.2*
COc1ccc(Cc2c(-c3ccc(OC)c(OC)c3)nc3cc(C)c(Br)c(C)n23)c(C)c1	·	·	·	·	1.3	·
O=C1OC(c2ccccc2)=NC12CC2c1ccc(Cl)cc1 (centres undefined)	23.1	29.6	56.3*	-4.8	-0.5	-69.2
O=C(NC(=S)NCc1ccccc1)c1ccc2c(c1)OCO2	4.6	11.4	50.1*	13.6	-1.1	42.7*
Cc1cccc(C(=O)NNC(=O)c2c(O)c3ccccc3n(C)c2=O)c1	44.7	15.0	66.6*	0.5	2.0	20.6
C/C(=N/OC(=O)c1ccc(F)cc1)c1ccc(C)cc1	1.5	4.0	-0.1	-0.3	0.1	·
CCCCN(C)c1c(C)nc2ccc(C(=O)N3CCN(C(C)=O)CC3)cn12	·	·	·	·	0.9	·
CCn1c(SCC(=O)Nc2nc3ccc(C)cc3s2)nc2c(c1=O)SC(C)C2 (centres undefined)	17.4	-4.1	52.0*	32.6	25.8	47.4*
CCc1nc2c(OCCc3cccc(OC)c3)cccn2c1N(C=O)Cc1ccccc1	·	·	·	·	0.9	·
COc1ccc(CCC(C)NCc2ccc(C(F)(F)F)cc2)cc1 (centres undefined)	-15.1	-19.7	7.2	10.8	3.3	·
Cc1ccc(S(=O)(=O)N2C[C@H]3N(C(=O)OC(C)C)N(C(=O)OC(C)C)C[C@H](OC(=O)NCC4CCCCC4)[C@@]3(O)C2)cc1	·	·	·	·	-0.2	·
CC(O)(c1cccc(F)c1)c1nc(-c2cc3ccccc3o2)cs1 (centres undefined)	·	·	·	·	10.5	·
Cc1ccc(NC(=O)/C(C#N)=C(\N)C(Cl)(Cl)Cl)nc1	9.9	39.7	70.6*	16.7	0.2	71.4*
COC[C@H]1CCCN1c1ccc2c(c1)O[C@H](COCc1ccccc1)CN([C@H](C)c1ccccc1)S2(=O)=O	·	·	·	·	1.1	·
O=C(CSc1nnc(-c2ccccc2)o1)N1CCc2ccccc2C1	-6.2	7.8	13.9	35.7	0.5	·
